A short description of experiment [1]: Primary qHTS for inhibitors of nuclear receptor binding SET domain protein 2 (NSD2) in an isogenic RCH-ACV NSD2 p.E1099K mutant (9B) (AID 1645876).
Experiment [2] is described as follows: Primary qHTS for inhibitors of nuclear receptor binding SET domain protein 2 (NSD2) in an RCH-ACV wild type WT cells (2C) (AID 1645877).

Several values for one entry are separate records, joined by “and”; a condition that tells them apart may be missing. Identical values can stand only once. Inconclusive results are not listed. Activity calls are given as the source filed them. The call rests on the fitted dose curve; in most records, active means well fitted curve in the direction sought with a large enough effect; inconclusive means small, poorly fitted or top-dose-only effect, or another doubt; inactive means no such curve, though single readings can be large; an effect the other way counts as inactive or inconclusive.
Further: nearly all actives have a fitted effect of over 70% in size.
Potency means the concentration at half of the fitted maximal effect.

On to `C=C1C(=O)O[C@@H]2C3=C(C)CCC[C@]3(C)CC[C@@]12O`, for which the Potency is 2.3 µM (active) in experiment [1] and 1.29 µM (active) in experiment [2].
The corresponding values for `O=S(=O)(c1ccccc1)N(CC(F)(F)F)c1ccc(C(O)(C(F)(F)F)C(F)(F)F)cc1` are 23 µM (active) and 23 µM (active).
The corresponding values for `CCCCCc1ccc(/C=C/C(=O)Nc2cc(Cl)ccc2C(=O)O)cc1` are “inactive” and “inactive”.
Consider `C=C1CC[C@@H]2[C@](C)(CO)[C@H](O)CC[C@@]2(C)[C@@H]1C/C=C1/C(=O)OCC1O` (some centres not stated), for which the Potency in experiment [1] is 14.5 µM (active); in experiment [2] it was 7.28 µM (active).
Turning to `C=C1CC[C@@H](O)[C@]2(C)C[C@H]3OC(=O)C(=C)[C@H]3CC12` (some centres not stated), the Potency in experiment [1] was 16.3 µM (active); in experiment [2], 12.9 µM (active).
In the same order, the values of `CCC(C)CC(=O)OC1C(=O)C(CO)=CC(O)C1C(C)C` (configuration not stated) are 2.58 µM (active) and 2.9 µM (active).
The corresponding values for `C=C1C(=O)O[C@@H]2[C@H]1CCC(C)=C(CCC(=O)O)[C@@]2(C)O` are 20.5 µM (active) and 10.3 µM (active).
The corresponding values for `NC(=O)c1cnc(N[C@@H]2CCCC[C@H]2N)nc1Nc1cccc(-n2nccn2)c1` are 0.649 µM (active) and 0.459 µM (active).
As to `Cn1ncc(Cl)c1-c1cc(C(=O)N[C@H](CN)Cc2ccc(F)c(F)c2)oc1Cl`, the figures for the Potency in experiment [1] and in experiment [2] were 0.649 µM (active) and 0.515 µM (active), respectively.
In the same order, the values of `CCc1c[nH]c2ncnc(N3CC[C@](N)(CNC(=O)c4ccc(F)cc4F)C3)c12` are 1.63 µM (active) and 3.65 µM (active).
In the same order, the values of `C=C1C(=O)O[C@@H]2C[C@@]3(C)CCCC(=C)[C@]3(O)C[C@H]12` are 8.17 µM (active) and 6.49 µM (active).
Turning to `Nc1nc(Nc2ccc3c(c2)CCC(N2CCCC2)CC3)nn1-c1cc2c(nn1)-c1ccccc1CCC2` (configuration not stated), the Potency in experiment [1] is 1.63 µM (active); in experiment [2], 1.45 µM (active).
In the case of `COc1ccc([C@H]2OC[C@H]3O[C@@H](O[C@H]4[C@@H]2NC[C@@H]4O)[C@H](O)[C@H]3O)cc1`, the Potency in experiment [1] was 0.8 µM (active); in experiment [2], 1.27 µM (active).
Take `CCCSc1nc(N[C@@H]2C[C@H]2c2ccc(F)c(F)c2)c2nnn([C@@H]3C[C@H](OCCO)[C@@H](O)[C@H]3O)c2n1`: the Potency in experiment [1] was 25.8 µM (active); in experiment [2] it was 18.3 µM (active).
In the same order, the values of `Cc1cc2c(F)c(Oc3ncnn4cc(OCC(C)OC(=O)C(C)N)c(C)c34)ccc2[nH]1` (configuration not stated) are 9.34 µM (active) and 8.33 µM (active).
The corresponding values for `CC1CC(=O)C2=C(C1)C1OC1C1(O)C2C(=O)c2cccc(O)c2C1O` (configuration not stated) are “inactive” and “inactive”.
The corresponding values for `C/C(=C/CO)CCC1C(C)CCC2C(C)(C)CCCC12C` (configuration not stated) are “inactive” and “inactive”.
With `C/C=C(\C)C(=O)O[C@H]1C=C(CO)C(=O)[C@H](OC(C)=O)[C@H]1C(C)C`, the Potency in experiment [1] and in experiment [2] was 2.84 µM (active) in each case.
As to `CCC(CC)(NC(=O)C(C)C)C(=O)N[C@@H](CCCN=C(N)N)C(=O)NC1(C(=O)NC(c2ccc(F)cc2)c2ccc(F)cc2)CCCC1`, the Potency result in experiment [1] and in experiment [2] was “inactive” throughout.
For `COc1ccc(C2=NC(c3ccc(Cl)cc3)C(c3ccc(Cl)cc3)N2C(=O)N2CCNC(=O)C2)c(OC(C)C)c1` (configuration not stated), the Potency in experiment [1] was 5.78 µM (active); in experiment [2], 2.58 µM (active).
In the same order, the values of `CCN1C(C)(C)CC(Oc2ccc(C(=O)Nc3ccc(NC(=O)Nc4cc(C(C)(C)C)on4)cc3)nc2)CC1(C)C` are 4.11 µM (active) and 6.51 µM (active).
For `C=C[C@@]1(C)CCC2C(=CCC3[C@]2(C)CCC[C@@]3(C)C(=O)O)C1` (some centres not stated), the Potency entry in experiment [1] and in experiment [2] was “inactive” each time.
With `C=C[C@@]1(C)C=C2C(=O)C(O)=C3[C@](C)(C(=O)O)CC[C@@H]4C[C@]34[C@]2(O)C(=O)C1`, the Potency was 10.1 µM (active) in experiment [1] and 2.53 µM (active) in experiment [2].
In the case of `CN(C)CCOC(C)(c1ccccc1)c1ccc(Cl)cc1` (configuration not stated), the Potency in experiment [1] was 11.5 µM (active); in experiment [2], 10.3 µM (active).
For `CC(NC(=O)Cc1cc(F)cc(F)c1)C(=O)NC1C(=O)N(C)c2ccccc2-c2ccccc21` (configuration not stated), the Potency was 2.58 µM (active) in experiment [1] and 3.25 µM (active) in experiment [2].
The corresponding values for `COC(CCc1ccc(O)cc1)CC(=O)CCc1ccc(O)cc1` (configuration not stated) are 5.67 µM (active) and 8.98 µM (active).
Consider `COCC(c1ccc(C(F)(F)F)cc1)N1CCN(C2(C)CCN(C(=O)c3c(C)ncnc3C)CC2)CC1C` (configuration not stated), for which the Potency entry in experiment [1] and in experiment [2] was “inactive” throughout.
For `O=C(NNc1nc2cc(F)ccc2n2cccc12)c1cnccn1`, the Potency in experiment [1] was 0.817 µM (active); in experiment [2], 0.916 µM (active).
`CC(C)(C)NC(=O)[C@H]1CC[C@H]2[C@@H]3CC[C@H]4NC(=O)CC[C@]4(C)[C@H]3CC[C@]12C`: the Potency entry in experiment [1] and in experiment [2] was “inactive” throughout.
Take `Cc1cn2cc(C(=O)N(C)CCO)cc(NC3CCOc4cccc(C)c43)c2n1` (configuration not stated): the Potency result in experiment [1] and in experiment [2] was “inactive” throughout.
Regarding `CC(=O)O[C@H]1CC(C)(C)CC2[C@]13CO[C@@]21CCC2[C@@]4(C)CC[C@H](O[C@@H]5OC[C@H](O[C@@H]6O[C@H](CO)[C@@H](O)[C@H](O)[C@H]6O[C@@H]6OC[C@@H](O[C@@H]7O[C@H](CO)[C@@H](O)[C@H](O)[C@H]7O)[C@H](O)[C@H]6O)[C@H](O)[C@H]5O[C@@H]5O[C@H](CO)[C@@H](O)[C@H](O)[C@H]5O)[C@@](C)(CO)C4CC[C@@]2(C)[C@]1(C)C[C@H]3O` (some centres not stated), the Potency was 1.09 µM (active) in experiment [1] and 2.18 µM (active) in experiment [2].
In the same order, the values of `COC1C=C(C)C(O)(CO)C2(C)CCCC(C)(C)C12` (configuration not stated) are “inactive” and “inactive”.
On to `C/C=C(\C)C(=O)O[C@H]1C=CC(=O)O[C@H]1/C=C/[C@@H](O)[C@H](C)O`, for which the Potency in experiment [1] is 16.3 µM (active); in experiment [2] it was 5.78 µM (active).
The corresponding values for `CC1CCCC(O)CC(=O)c2c(O)cc(O)cc2CC(=O)O1` (configuration not stated) are 8.01 µM (active) and 5.05 µM (active).
Regarding `c1cc(-c2cnn3cc(-c4ccc(N5CCNCC5)cc4)cnc23)c2cccnc2c1`, the results for the Potency in experiment [1] and in experiment [2] were 5.25 µM (active) and 4.17 µM (active), respectively.
The corresponding values for `Cc1cc(-c2nc3cc(F)ccc3s2)ccc1NC(=O)[C@@H](N)CCCCN` are 5.25 µM (active) and 4.17 µM (active).
For the molecule `C=C1CC2OC(=O)C(=C)C2C(O)/C=C(\C)CCC1O` (configuration not stated), the Potency in experiment [1] is 18.3 µM (active); in experiment [2] it was 16.3 µM (active).
In the same order, the values of `CC(C)(F)CC(NC(c1ccc(-c2ccc(S(C)(=O)=O)cc2)cc1)C(F)(F)F)C(=O)NC1(C#N)CC1` (configuration not stated) are “inactive” and “inactive”.
Consider `COc1ccc(C2Oc3c(OC)cc(CCCO)cc3C2COC2OC(CO)C(O)C(O)C2O)cc1OC` (configuration not stated), for which the Potency entry in experiment [1] and in experiment [2] was “inactive” each time.
With `COc1c(CCC(=O)O)cccc1O[C@@H]1O[C@H](CO)[C@@H](O)[C@H](O)[C@H]1O`, the Potency result in experiment [1] and in experiment [2] was “inactive” throughout.
Take `C[C@H](Nc1ncnc2nc[nH]c12)c1cc2cccc(Cl)c2c(=O)n1-c1ccccc1`: the Potency in experiment [1] was 4.09 µM (active) and 372 nM (active); in experiment [2], 7.28 µM (active) and 4.68 µM (active).
On to `CS(=O)(=O)c1ccc(Oc2cc(F)cc(C#N)c2)c2c1[C@H](O)C(F)(F)C2`, for which the Potency result in experiment [1] and in experiment [2] was “inactive” throughout.
For `Cc1c(F)ccc(C(=O)Nc2cc([N+](=O)[O-])ccc2N2CCN(C)CC2)c1Cl`, the Potency result in experiment [1] and in experiment [2] was “inactive” throughout.
As to `C=C1C(=O)OC2/C=C(\C)CC3C=C(CC/C=C(\C)CCC12)C(=O)O3` (configuration not stated), the Potency was 12.7 µM (active) in experiment [1] and 4.5 µM (active) in experiment [2].
In the same order, the values of `CCCCCCCCC(=O)N[C@H](CN1CCCC1)[C@H](O)c1ccc2c(c1)OCCO2` are 23 µM (active) and 18.3 µM (active).
As for `COc1cc(/C=C2\CCCN([C@@H](C)c3ccc(F)cc3)C2=O)ccc1-n1cnc(C)c1`, the Potency in experiment [1] is 11.5 µM (active); in experiment [2], 12.9 µM (active).
`CC(/C=C/C(=O)NO)=C\[C@@H](C)C(=O)c1ccc(N(C)C)cc1`: the Potency in experiment [1] was 183 nM (active) and 1.05 µM (active); in experiment [2] it was 183 nM (active) and 934 nM (active).
`C=CC(=O)Nc1ccc(CN2C(=O)N(c3cc(OC)cc(OC)c3)Cc3cnc(Nc4ccc(N5CCN(C)CC5)cc4)nc32)cc1`: the Potency was 1.46 µM (active) in experiment [1] and 0.817 µM (active) in experiment [2].
In the same order, the values of `COc1ccc(-n2c(SCCCN3C(=O)c4cccc5cccc(c45)C3=O)nnc2-c2ccncc2)cc1` are “inactive” and “inactive”.
For `Cc1[nH]c(/C=C2\C(=O)Nc3ccc(S(=O)(=O)N(C)c4cccc(Cl)c4)cc32)c(C)c1C(=O)N1CCN(C)CC1`, the Potency was 9.16 µM (active) and 5.25 µM (active) in experiment [1]; 7.28 µM (active) and 5.25 µM (active) in experiment [2].
As for `C/C1=C/CCC2=CC(OC2=O)C(C)(C)/C=C/C1=O` (configuration not stated), the Potency in experiment [1] was 0.578 µM (active); in experiment [2], 0.459 µM (active).
In the same order, the values of `C=C1C(=O)OC2CC(C)=C(C(C)CCCOC(C)=O)C(OC(=O)CC(C)CC)C12` (configuration not stated) are 7.09 µM (active) and 7.09 µM (active).
For the molecule `Cc1nc2c(C(F)(F)F)cccc2nc1-c1ccc(-c2cccc(S(C)(=O)=O)c2)cc1`, the Potency entry in experiment [1] and in experiment [2] was “inactive” throughout.
For `COc1cc(O)c2c(c1)C1OC1C[C@H](O)[C@H](O)C(=O)/C=C\C[C@H](C)OC2=O` (some centres not stated), the Potency was 3.25 µM (active) in experiment [1] and 2.05 µM (active) in experiment [2].
The corresponding values for `C=C1C(=O)O[C@@H]2[C@H]1CC[C@H](C)C(CCC(=O)O)C2(C)O` (some centres not stated) are 18.3 µM (active) and 12.9 µM (active).
With `C=C1CC[C@@H](O)[C@]2(C)CC[C@H]3C(=C)C(=O)O[C@@H]3[C@@H]12`, the Potency in experiment [1] is 20.5 µM (active); in experiment [2], 16.3 µM (active).
Regarding `COc1ccc(C2(N(C)C(=O)c3ccc(NC(=O)c4ccco4)cc3)CCOCC2)cc1`, the Potency result in experiment [1] and in experiment [2] was “inactive” throughout.
As for `C=C(COC(=O)C(O)C(O)CN)C12OC1C1(C)C(=CC2=O)C(O)C(O)CC1C` (configuration not stated), the Potency entry in experiment [1] and in experiment [2] was “inactive” in each case.
Take `COc1cc(CCO)ccc1O[C@@H]1O[C@H](CO)[C@@H](O)[C@H](O)[C@H]1O`: the Potency entry in experiment [1] and in experiment [2] was “inactive” throughout.
`CC(=O)NC(C(=O)O[C@H]1CCC(C)(C)[C@@H]2CC=C3C(=O)OCC3(O)[C@@]12C)C(C)C` (some centres not stated): the results for the Potency in experiment [1] and in experiment [2] were 8.01 µM (active) and 12.7 µM (active), respectively.
Turning to `C/C=C(/C)C(=O)O[C@H]1[C@H](OC(=O)/C(C)=C\C)[C@@]23C(CC1(C)C)[C@]1(CCC4[C@@]5(C)CC[C@H](O[C@@H]6O[C@H](C(=O)O)[C@@H](O)[C@H](O[C@@H]7O[C@H](CO)[C@H](O)[C@H](O)[C@H]7O[C@@H]7O[C@@H](C)[C@H](O)[C@@H](O)[C@H]7O[C@@H]7OC[C@@H](O)[C@H](O)[C@H]7O)[C@H]6O[C@@H]6O[C@H](CO)[C@H](O)[C@H](O)[C@H]6O)C(C)(C)C5CC[C@@]4(C)[C@]1(C)C[C@H]2O)O[C@H]3O` (some centres not stated), the values for the Potency in experiment [1] and in experiment [2] were 1.22 µM (active) and 2.18 µM (active), respectively.

Source of the values: PubChem BioAssay (NCATS).
